Test results: PubChem BioAssay (EPA / NIEHS)
Results filed as inconclusive are left out. The source made the active and inactive calls. Rule for the calls, unless noted: active = hit-call score of the fitted dose curve at least 0.9, where 1 is the maximum; inconclusive = response in the unintended direction; inactive = score below 0.9.

What was measured:
[1] = TOX21_TRB_BLA_Agonist_Followup_viability: Viability Assessment in the Tox21 Thyroid Hormone Receptor beta Agonism Beta-lactamase (BLA) Follow-Up Assay (AID 2283956)
Outline: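 Viability was read as CellTiter-Glo luminescence in the same wells as the TRb-bla agonist read-out. HEK293T GAL4-TRb LBD cells were treated for 18 h (37C, 5% CO2) at 11 concentrations in triplicate. Fits were bidirectional versus DMSO baseline.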

THRB (gene 7068) = THRB (gene 7068) (UniProt P10828); assay: TOX21_TRB_COA_Agonist_Followup_ratio: Tox21 Thyroid Hormone Receptor beta Agonism through Coactivator Recruitment Follow-Up Assay, Ratio (AID 2283963; active = hit-call score of the fitted dose curve at least 0.9, where 1 is the maximum; inactive = score below 0.9)
Outline: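 Agonism is measured as coactivator recruitment in a purified-protein TR-FRET format, using GST-TRβ LBD at 5.0 nM, fluorescein-SRC-2 peptide at 200 nM and Tb-labeled anti-GST antibody at 2 nM. Values are 520:495 nm ratios relative to DMSO (0%) and T3 (100%).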

[2] = molecular target: Retinoic acid receptor RXR-alpha (Homo sapiens) (UniProt P19793); assay: TOX21_TR_RXR_BLA_Agonist_Followup_ratio: Tox21 Thyroid Hormone Receptor beta Retinoid X Receptor alpha (RXRa) Agonism Beta-lactamase (BLA) Follow-Up Assay, Ratio (AID 2283968)
Outline: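 Cells were first allowed to attach for 5 h, after which compounds in DMSO were pinned at 11 concentrations and incubated 16 h at 37C. LiveBLAzer CCF4-AM substrate was then added for 2 h at room temperature before reading 460 and 530 nm fluorescence.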

[3] = TOX21_TR_RXR_BLA_Agonist_Followup_viability: Viability Assessment in the Tox21 Thyroid Hormone Receptor beta Retinoid X Receptor alpha (RXRa) Agonism Beta-lactamase (BLA) Follow-Up Assay (AID 2283970)
Outline: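 Viability counter-screen run alongside the RXRa bla follow-up: HEK293T reporter cells were treated for 16h at 37C in stripped-serum medium, then ATP was quantified by luciferase-coupled CellTiter-Glo. Decreased signal relative to DMSO marked cytotoxicity.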

[4] = molecular target: human CYP2D6, CYP2D6 (gene 1565) (UniProt P10635); assay: NVS_ADME_hCYP2D6: NovaScreen (NVS) CYP450-related Enzyme Activity (ADME) Assay for human CYP2D6 (AID 2283107)
Outline: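 Insect-cell recombinant enzyme + fluorogenic substrate, cell-free; 1 h incubation; fluorescence intensity readout. Acetonitrile = neg. ctrl/baseline. Single-point 10 uM, duplicate; follow-up concentration series.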

rat CYP2C6, gene 293989 = assay: NVS_ADME_rCYP2C6: NovaScreen (NVS) CYP450-related Enzyme Activity (ADME) Assay for rat CYP2C6 (AID 2283120)
Outline: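 Compounds first tested in duplicate at 10 uM, hits (e.g. 30% inhibition) re-run in singleton dose series to a 20 uM top concentration. Enzyme activity of recombinant rat CYP2C6 measured via fluorescent substrate turnover after 1 h; acetonitrile baseline.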

[5] = UKN5_HCS_SBAD2_cell_viability: Viability Assessment in the University of Konstanz (UKN) Leist Lab Neurite Outgrowth Assay in human iPSC-derived immature Dorsal Root Ganglia Neurons (UKN5) (AID 2284056; active = hit-call score of the fitted dose curve at least 0.9, where 1 is the maximum; inactive = score below 0.9)
Outline: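 iPSC-derived immature peripheral neurons (SBAD2) seeded on Matrigel with CHIR99021, SU5402 and DAPT, dosed 1 h later for 24 h. Viability from Hoechst H-33342 and calcein-AM live staining, high-content imaging; bidirectional fit versus DMSO.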

[6] = UKN5_HCS_SBAD2_neurite_outgrowth: University of Konstanz (UKN) Leist Lab Neurite Outgrowth Assay in human iPSC-derived immature Dorsal Root Ganglia Neurons (UKN5) (AID 2284070; active = hit-call score of the fitted dose curve at least 0.9, where 1 is the maximum; inactive = score below 0.9); settings: actives raise or lower the signal
Outline: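 Thaw, seed on Matrigel (100.000 cells/cm2), dose 1 h later; at 23 h live-stain with H-33342 and calcein-AM for 60 min; image at 24 h. Neurite area fitted bidirectionally vs DMSO.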

[7] = UKN2_HCS_IMR90_neural_migration: University of Konstanz (UKN) Leist Lab Neural Crest Cell Migration Assay in human induced IMR90 Pluripotent Stem Cells (UKN2) (AID 2284204; active = hit-call score of the fitted dose curve at least 0.9, where 1 is the maximum; inactive = score below 0.9); settings: actives raise or lower the signal
Outline: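 High-content imaging of calcein-AM and Hoechst stained cells quantifies migration into a stopper-defined gap after 24 h compound exposure. Neural crest cells from IMR90 iPSC migrated 24 h in EGF/FGF N2-S medium before dosing; DMSO baseline.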

[8] = UKN4_HCS_LUHMES_neurite_outgrowth: University of Konstanz (UKN) Leist Lab Neurite Outgrowth Assay in human LUHMES cells (UKN4) (AID 2284206; active = hit-call score of the fitted dose curve at least 0.9, where 1 is the maximum; inactive = score below 0.9); settings: actives raise or lower the signal
Outline: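 Human LUHMES cells were differentiated for two days, replated and treated with chemicals for 24 h. Neurite outgrowth was quantified as calcein-stained neurite area by HCS imaging, fitted bidirectionally relative to DMSO.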

[9] = UKN4_HCS_LUHMES_cell_viability: Viability Assessment in the University of Konstanz (UKN) Leist Lab Neurite Outgrowth Assay in human LUHMES cells (UKN4) (AID 2284232; active = hit-call score of the fitted dose curve at least 0.9, where 1 is the maximum; inactive = score below 0.9)
Outline: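 Cells switched to differentiation medium at day 0, replated on day 2 in medium lacking cAMP and GDNF, and compound-treated once attached. Live staining began 23.5 h later, imaging followed at 24 h.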

[10] = UKN2_HCS_IMR90_cell_viability: Viability Assessment in the University of Konstanz (UKN) Leist Lab Neural Crest Cell Migration Assay in human induced IMR90 Pluripotent Stem Cells (UKN2) (AID 2284233; active = hit-call score of the fitted dose curve at least 0.9, where 1 is the maximum; inactive = score below 0.9;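 note: cells exposed to compound for 24 h after a 24 h migration phase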)
Outline: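 After calcein-AM/Hoechst staining, viability is quantified by high-content fluorescence imaging, relative to DMSO, in iPSC (IMR90)-derived neural crest cells. Exposure lasts 24 h, starting after a 24 h migration period on PLO/laminin/fibronectin coating.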

[11] = molecular target: human AMP-activated Protein Kinase, alpha 1 (AMPKa1), PRKAA1 (gene 5562) (UniProt Q13131); assay: NVS_ENZ_hAMPKa1: NovaScreen (NVS) Enzymatic Assay for human AMP-activated Protein Kinase, alpha 1 (AMPKa1) (AID 2283130)
Outline: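 Compounds were screened in duplicate at 25 uM, and those reaching ~30% inhibition were titrated up to 50 uM. The enzyme was recombinant human AMPKα1, and kinase turnover was read by fluorescence/mobility shift 1 h post-dosing as loss of signal versus DMSO.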

[12] = molecular target: human AKT serine/threonine Kinase 1 (AKT1), AKT1 (gene 207) (UniProt P31749); assay: NVS_ENZ_hAKT1: NovaScreen (NVS) Enzymatic Assay for human AKT serine/threonine Kinase 1 (AKT1) (AID 2283138)
Outline: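 Compounds were first tested in duplicate at 25 uM, and those passing a threshold such as 30% inhibition were run in concentration-response to a maximum of 50 uM. Enzyme activity was measured after 1 h by fluorescence following substrate/product mobility-shift separation.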

[13] = molecular target: human Casein Kinase 1-delta (CK1D), CSNK1D (gene 1453) (UniProt P48730); assay: NVS_ENZ_hCK1D: NovaScreen (NVS) Enzymatic Assay for human Casein Kinase 1-delta (CK1D) (AID 2283148)
Outline: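 Recombinant human CK1-delta, cell-free; fluorescent substrate with electrophoretic mobility-shift separation of product, read 1 h after dosing. Single 25 uM duplicate screen, then concentration-response up to 50 uM; loss of signal vs DMSO.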

[14] = molecular target: human Colony Stimulating Factor 1 Receptor (CSF1R), CSF1R (gene 1436) (UniProt P07333); assay: NVS_ENZ_hCSF1R: NovaScreen (NVS) Enzymatic Assay for human Colony Stimulating Factor 1 Receptor (CSF1R) (AID 2283150)
Outline: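 Compounds screened in duplicate at 25 uM, then concentration-response (top 50 uM) for those passing threshold such as 30% inhibition; recombinant CSF1R activity measured 1 h post-dosing via fluorescent substrate/product mobility-shift separation, loss of signal versus DMSO.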

[15] = molecular target: human FYN Proto-Oncogene, Src family Tyrosine Kinase (Fyn), FYN (gene 2534) (UniProt P06241); assay: NVS_ENZ_hFyn: NovaScreen (NVS) Enzymatic Assay for human FYN Proto-Oncogene, Src family Tyrosine Kinase (Fyn) (AID 2283161)
Outline: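 Cell-free kinase activity read by fluorescence after mobility-shift separation of substrate and product, 1 h post-dose. Initial single concentration 25 uM in duplicate, then concentration-response follow-up; DMSO baseline.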

[16] = molecular target: Tyrosine-protein phosphatase non-receptor type 11 (Homo sapiens) (UniProt Q06124); assay: NVS_ENZ_hPTPN11: NovaScreen (NVS) Enzymatic Assay for human Protein Tyrosine Phosphatase Non-receptor Type 11 (PTPN11) (AID 2283202)
Outline: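 Compounds first tested in duplicate at 25 uM; those reaching ~30% inhibition rerun in singleton concentration-response, top 50 uM. Phosphatase activity measured after 0.5 h by fluorescence with mobility-shift separation, relative to DMSO.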

[17] = molecular target: Tyrosine-protein phosphatase non-receptor type 13 (Homo sapiens) (UniProt Q12923); assay: NVS_ENZ_hPTPN13: NovaScreen (NVS) Enzymatic Assay for human Protein Tyrosine Phosphatase Non-receptor Type 13 (PTPN13) (AID 2283205)
Outline: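 Screened first at a single 25 uM in duplicate; compounds passing the threshold (e.g. 30% inhibition) were rerun in concentration series, top 50 uM. Recombinant enzyme, fluorescent substrate, mobility-shift separation, 0.5 h read. Data fitted as inhibition relative to DMSO.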

[18] = molecular target: human Protein Tyrosine Phosphatase Non-receptor Type 2 (PTPN2), PTPN2 (gene 5771) (UniProt P17706); assay: NVS_ENZ_hPTPN2: NovaScreen (NVS) Enzymatic Assay for human Protein Tyrosine Phosphatase Non-receptor Type 2 (PTPN2) (AID 2283207)
Outline: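 Activity measured as fluorescence after mobility-shift separation of substrate and product, 1 h after compound. Duplicate single-point 25 uM primary testing, concentration series for actives; inhibition scored as signal loss relative to DMSO baseline.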

Measured: AC50

Chain of THRB (gene 7068) (P10828 whole entry, looked up, the tested form may be a part): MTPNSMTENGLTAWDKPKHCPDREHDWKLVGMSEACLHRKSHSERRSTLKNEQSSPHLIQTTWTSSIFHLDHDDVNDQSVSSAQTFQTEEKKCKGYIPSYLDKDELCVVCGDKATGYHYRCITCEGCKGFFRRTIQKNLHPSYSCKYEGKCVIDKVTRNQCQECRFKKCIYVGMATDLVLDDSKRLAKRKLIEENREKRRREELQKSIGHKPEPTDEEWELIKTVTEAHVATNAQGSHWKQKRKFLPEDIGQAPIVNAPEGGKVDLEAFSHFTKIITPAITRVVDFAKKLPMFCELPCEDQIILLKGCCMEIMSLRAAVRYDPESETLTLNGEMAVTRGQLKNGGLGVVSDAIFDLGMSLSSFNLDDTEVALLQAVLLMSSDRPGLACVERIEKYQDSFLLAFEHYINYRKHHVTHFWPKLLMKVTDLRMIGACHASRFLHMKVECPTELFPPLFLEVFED
Chain of human Protein Tyrosine Phosphatase Non-receptor Type 2 (PTPN2), PTPN2 (gene 5771) (P17706 whole entry, looked up): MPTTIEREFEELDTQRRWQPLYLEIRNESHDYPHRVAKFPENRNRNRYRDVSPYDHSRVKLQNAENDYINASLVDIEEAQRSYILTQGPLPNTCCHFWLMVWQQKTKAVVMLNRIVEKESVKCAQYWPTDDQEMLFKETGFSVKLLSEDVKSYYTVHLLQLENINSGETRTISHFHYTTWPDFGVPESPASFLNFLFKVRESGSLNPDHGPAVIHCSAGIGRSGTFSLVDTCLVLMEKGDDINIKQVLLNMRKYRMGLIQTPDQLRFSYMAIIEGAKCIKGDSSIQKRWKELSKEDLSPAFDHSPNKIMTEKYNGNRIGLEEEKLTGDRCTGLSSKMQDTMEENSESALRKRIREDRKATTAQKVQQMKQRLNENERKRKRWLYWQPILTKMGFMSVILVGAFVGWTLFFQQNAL
Chain of human AMP-activated Protein Kinase, alpha 1 (AMPKa1), PRKAA1 (gene 5562) (Q13131 whole entry, looked up): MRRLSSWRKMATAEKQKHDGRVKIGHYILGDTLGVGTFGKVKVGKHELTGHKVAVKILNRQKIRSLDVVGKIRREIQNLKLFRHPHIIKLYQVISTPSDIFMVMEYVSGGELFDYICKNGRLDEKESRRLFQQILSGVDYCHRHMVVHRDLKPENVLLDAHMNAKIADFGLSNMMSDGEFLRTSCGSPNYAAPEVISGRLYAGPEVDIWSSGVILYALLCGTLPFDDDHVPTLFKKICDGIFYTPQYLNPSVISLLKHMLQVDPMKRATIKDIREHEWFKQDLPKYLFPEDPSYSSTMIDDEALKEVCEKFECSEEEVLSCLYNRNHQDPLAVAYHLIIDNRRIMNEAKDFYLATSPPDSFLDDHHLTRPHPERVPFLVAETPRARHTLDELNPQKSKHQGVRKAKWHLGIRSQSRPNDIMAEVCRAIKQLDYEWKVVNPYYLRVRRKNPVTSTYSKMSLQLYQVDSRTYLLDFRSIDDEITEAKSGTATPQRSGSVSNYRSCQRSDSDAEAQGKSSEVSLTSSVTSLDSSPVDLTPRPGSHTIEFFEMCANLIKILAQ
Chain of Tyrosine-protein phosphatase non-receptor type 11 (Homo sapiens) (Q06124 whole entry, looked up): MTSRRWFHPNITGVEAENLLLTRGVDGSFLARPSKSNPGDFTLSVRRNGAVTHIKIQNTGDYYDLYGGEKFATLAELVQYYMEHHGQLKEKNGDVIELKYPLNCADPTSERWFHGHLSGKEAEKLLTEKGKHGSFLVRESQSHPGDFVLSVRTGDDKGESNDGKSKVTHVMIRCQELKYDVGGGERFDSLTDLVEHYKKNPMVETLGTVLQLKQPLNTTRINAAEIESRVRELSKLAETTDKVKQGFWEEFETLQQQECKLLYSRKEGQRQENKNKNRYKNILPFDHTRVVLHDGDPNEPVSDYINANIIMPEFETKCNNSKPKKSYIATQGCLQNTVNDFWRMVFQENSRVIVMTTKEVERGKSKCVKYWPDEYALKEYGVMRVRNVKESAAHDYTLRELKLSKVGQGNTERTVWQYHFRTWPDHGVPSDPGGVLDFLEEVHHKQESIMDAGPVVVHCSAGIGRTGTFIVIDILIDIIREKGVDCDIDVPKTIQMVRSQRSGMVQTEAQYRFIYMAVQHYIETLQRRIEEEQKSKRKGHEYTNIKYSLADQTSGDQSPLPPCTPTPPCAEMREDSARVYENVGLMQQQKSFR
Chain of human CYP2D6, CYP2D6 (gene 1565) (P10635 whole entry, looked up): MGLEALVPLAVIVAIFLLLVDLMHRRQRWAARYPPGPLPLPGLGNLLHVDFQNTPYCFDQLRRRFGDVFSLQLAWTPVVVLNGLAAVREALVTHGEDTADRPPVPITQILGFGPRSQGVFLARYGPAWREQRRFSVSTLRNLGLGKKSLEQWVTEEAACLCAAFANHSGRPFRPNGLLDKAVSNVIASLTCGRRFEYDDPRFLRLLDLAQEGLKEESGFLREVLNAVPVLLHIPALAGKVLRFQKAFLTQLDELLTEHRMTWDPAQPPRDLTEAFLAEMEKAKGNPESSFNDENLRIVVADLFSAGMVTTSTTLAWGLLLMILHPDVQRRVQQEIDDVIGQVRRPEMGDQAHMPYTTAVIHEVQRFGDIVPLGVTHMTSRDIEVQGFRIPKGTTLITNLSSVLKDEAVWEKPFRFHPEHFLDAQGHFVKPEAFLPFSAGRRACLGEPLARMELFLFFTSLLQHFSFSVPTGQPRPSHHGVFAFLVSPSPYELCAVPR
Chain of Retinoic acid receptor RXR-alpha (Homo sapiens) (P19793 whole entry, looked up): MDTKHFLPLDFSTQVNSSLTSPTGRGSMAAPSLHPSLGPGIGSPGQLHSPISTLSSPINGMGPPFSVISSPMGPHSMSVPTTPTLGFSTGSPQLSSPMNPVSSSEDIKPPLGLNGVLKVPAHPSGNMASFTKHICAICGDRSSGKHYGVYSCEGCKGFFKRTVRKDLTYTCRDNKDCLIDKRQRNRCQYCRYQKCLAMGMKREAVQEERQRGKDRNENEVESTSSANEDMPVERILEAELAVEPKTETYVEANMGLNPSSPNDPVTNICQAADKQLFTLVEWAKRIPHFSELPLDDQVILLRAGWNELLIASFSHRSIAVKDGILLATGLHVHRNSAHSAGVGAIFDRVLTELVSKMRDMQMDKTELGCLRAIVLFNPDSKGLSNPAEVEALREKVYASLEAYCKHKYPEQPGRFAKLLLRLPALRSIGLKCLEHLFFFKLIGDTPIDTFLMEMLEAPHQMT
Chain of human Colony Stimulating Factor 1 Receptor (CSF1R), CSF1R (gene 1436) (P07333 whole entry, looked up): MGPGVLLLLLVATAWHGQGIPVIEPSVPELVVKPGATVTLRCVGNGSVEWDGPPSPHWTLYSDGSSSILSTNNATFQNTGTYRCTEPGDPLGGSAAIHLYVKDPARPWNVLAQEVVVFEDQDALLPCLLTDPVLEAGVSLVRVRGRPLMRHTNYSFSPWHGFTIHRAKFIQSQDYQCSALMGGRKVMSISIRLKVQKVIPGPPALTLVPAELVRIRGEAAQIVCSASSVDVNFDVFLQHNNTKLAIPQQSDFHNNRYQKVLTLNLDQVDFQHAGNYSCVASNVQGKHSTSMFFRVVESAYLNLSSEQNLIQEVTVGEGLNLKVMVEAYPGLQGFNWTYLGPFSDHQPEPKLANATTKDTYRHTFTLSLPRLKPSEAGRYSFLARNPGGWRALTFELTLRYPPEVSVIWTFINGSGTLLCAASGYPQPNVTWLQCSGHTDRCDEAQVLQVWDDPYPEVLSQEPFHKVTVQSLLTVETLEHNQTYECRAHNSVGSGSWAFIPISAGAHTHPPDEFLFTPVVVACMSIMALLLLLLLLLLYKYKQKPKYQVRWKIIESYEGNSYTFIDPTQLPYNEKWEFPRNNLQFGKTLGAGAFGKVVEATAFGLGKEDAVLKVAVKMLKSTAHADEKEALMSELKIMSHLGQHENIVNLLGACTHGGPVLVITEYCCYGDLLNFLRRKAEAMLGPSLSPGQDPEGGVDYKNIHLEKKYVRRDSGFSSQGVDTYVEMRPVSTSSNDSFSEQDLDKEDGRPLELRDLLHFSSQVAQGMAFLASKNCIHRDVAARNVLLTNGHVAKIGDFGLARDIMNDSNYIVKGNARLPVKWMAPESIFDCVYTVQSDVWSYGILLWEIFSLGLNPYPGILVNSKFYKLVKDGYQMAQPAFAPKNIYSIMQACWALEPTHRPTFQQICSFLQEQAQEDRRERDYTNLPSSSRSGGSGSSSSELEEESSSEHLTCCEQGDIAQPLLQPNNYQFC
Chain of human AKT serine/threonine Kinase 1 (AKT1), AKT1 (gene 207) (P31749 whole entry, looked up): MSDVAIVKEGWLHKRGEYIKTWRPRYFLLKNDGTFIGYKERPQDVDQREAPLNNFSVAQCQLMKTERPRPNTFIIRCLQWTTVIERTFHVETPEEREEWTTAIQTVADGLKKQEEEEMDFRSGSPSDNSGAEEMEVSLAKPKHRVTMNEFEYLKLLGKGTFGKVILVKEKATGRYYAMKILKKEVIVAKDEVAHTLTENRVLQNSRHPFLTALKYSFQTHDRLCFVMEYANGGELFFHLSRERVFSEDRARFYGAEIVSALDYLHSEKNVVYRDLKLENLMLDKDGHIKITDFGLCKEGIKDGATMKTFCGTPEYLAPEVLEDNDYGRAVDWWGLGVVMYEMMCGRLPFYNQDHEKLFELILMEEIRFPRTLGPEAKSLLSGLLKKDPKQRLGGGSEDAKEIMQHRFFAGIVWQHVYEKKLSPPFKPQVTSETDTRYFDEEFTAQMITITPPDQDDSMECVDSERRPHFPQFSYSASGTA
Chain of human FYN Proto-Oncogene, Src family Tyrosine Kinase (Fyn), FYN (gene 2534) (P06241 whole entry, looked up): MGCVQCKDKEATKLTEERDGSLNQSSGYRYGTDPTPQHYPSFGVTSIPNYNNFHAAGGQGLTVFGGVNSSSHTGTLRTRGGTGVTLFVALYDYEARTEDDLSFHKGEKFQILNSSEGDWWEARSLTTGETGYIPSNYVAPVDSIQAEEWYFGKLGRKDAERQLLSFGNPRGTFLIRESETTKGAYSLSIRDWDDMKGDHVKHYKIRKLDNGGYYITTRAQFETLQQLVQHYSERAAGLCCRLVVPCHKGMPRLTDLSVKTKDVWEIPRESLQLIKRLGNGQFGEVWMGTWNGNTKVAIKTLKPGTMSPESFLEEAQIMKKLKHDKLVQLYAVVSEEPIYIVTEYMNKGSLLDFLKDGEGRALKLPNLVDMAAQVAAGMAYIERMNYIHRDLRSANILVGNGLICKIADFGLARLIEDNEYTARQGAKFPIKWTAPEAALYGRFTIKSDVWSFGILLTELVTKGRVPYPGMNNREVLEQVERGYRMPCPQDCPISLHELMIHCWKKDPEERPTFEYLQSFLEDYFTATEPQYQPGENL

CC(C)CCCCCCCOC(=O)c1ccccc1C(=O)OCCCCCCCC(C)C
inactive: [1] | THRB (gene 7068) | [2] | [3]

CC1(C)[C@H](C(=O)O[C@H](C#N)c2cccc(Oc3ccccc3)c2)[C@@H]1C=C(Br)Br
inactive: rat CYP2C6, gene 293989 | [7] | [8] | [9] | [10]
active: [4] 2.27 µM | [5] 115 µM | [6] 111 µM

O=[N+]([O-])c1ccc(Cl)cc1
inactive: [11] | [12] | [13] | [14] | [15] | [16] | [17] | [18]
